The structures appear in SMILES notation. Among all 48,000 compounds or so, about 13,000 (27%) showed an effect of 50% or more. Some of the results follow.

The subject of this experiment is Wolbachia pipientis. Nature of the experiment: Anti-Wolbachia Cell-Based Screen. Format: functional. On the set-up: scale not given: in the data most compounds retested in dose-response had high values. As to conditions: 5 µM.
`c1ccc(CNc2ncc(CN3CCCN4CCC[C@H]4C3)cn2)cc1`: the “Percent Effect” value was -5.428%.
For `O=C(O)C(F)(F)F.O=C(c1cnccn1)N1CCN2C[C@H](Oc3cccc(F)c3)C[C@H]2C1` the value was 8.036%.
Turning to `CCN(C(=O)NCc1ccccc1OC(F)F)C(C)c1cccnc1` (stereo not drawn), the “Percent Effect” value is recorded as -11.48%.
`NC(=O)CCN(CC(=O)NCc1cccs1)c1ccc(F)cc1`: the “Percent Effect” value was found to be 110%.
For the molecule `O=C(CCc1ccc(OC(F)(F)F)cc1)N1CCCS1(=O)=O`, the “Percent Effect” value was 14.48%.
Consider `CN(Cc1cc(-c2cccnc2)no1)C(=O)c1cccn1C`, for which the “Percent Effect” value amounted to -14.42%.
For the molecule `COc1cccc(CN(Cc2ncc[nH]2)Cc2ccco2)c1.O=C(O)CC(O)(CC(=O)O)C(=O)O`, the “Percent Effect” value came out at 114.4%.
For `Cn1cnnc1C1CCCN(C(=O)NCCOc2ccccc2)C1` (stereo not drawn) the value was 6.909%; for `CN(C)C(=O)COCC1CN(Cc2ccco2)Cc2ncn(C)c21.O=C(O)C(F)(F)F.O=C(O)C(F)(F)F` (stereo not drawn), 91.74%; for `Cc1cc(C(=O)N2CCc3c(CN(C)C)nn(C)c3C2)[nH]n1`, 109.1%.
For `Cc1cc(C(=O)N2CCC(O)(Cn3c(C)cc4ccncc43)CC2)on1` the value was 79.54%.
Regarding `O=C(CN1CCCS1(=O)=O)Nc1ccc(OC(F)F)cc1`, the “Percent Effect” value is on record as 5.702%.
As to `CCOc1ccccc1C(C(=O)O)N(C)Cc1nc(C)c[nH]1` (stereo not drawn), the “Percent Effect” value is 110.9%.
Consider `Cc1cccc(CN2C(=O)CCC23CCN(C(=O)NC(C)C)CC3)n1.O=C(O)C(F)(F)F`, for which the “Percent Effect” value is given as 107.8%.
Turning to `O=C(Cc1cn2ccsc2n1)N1CCOCC(O)(CN2CCCC2)C1` (stereo not drawn), the “Percent Effect” value was 4.067%.
As to `NC(=O)C1CN(C(=O)Nc2ccccc2SC(F)(F)F)CCO1` (stereo not drawn), the “Percent Effect” value was determined as -3.203%.
For `CCc1nc(CC)n(CC(=O)NCc2cccc(C)c2)n1`, the “Percent Effect” value was found to be 86.53%.
To `NS(=O)(=O)CCNC(=O)C1(c2ccccc2)CC1` belongs -12.67%; to `CC(=O)N1CCCN(C(=O)NCCCc2cn[nH]c2C)CC1`, 5.241%; to `O=C(CCc1ccccc1Br)N1CC(S(=O)(=O)C2CCCCC2)C1`, 3.843%.
For `O=C(O)C(F)(F)F.O=C(O)[C@]12CCCN(Cc3ccsc3)C[C@H]1CN(c1ncccn1)C2` the value was 0.06928%; for `Cc1ccccc1N1CC2(CCN(c3nncs3)C2)CC1=O` (stereo not drawn), 115.5%; for `COc1ccc(OCCc2sc(C3(O)CCCNCC3)nc2C)cc1.Cl` (stereo not drawn), 2.251%.
Regarding `CC1CCCCN1C(=O)c1n[nH]c(=O)c2ccccc12` (stereo not drawn), the “Percent Effect” value is on record as 115.2%.
Take `COc1ccc(C(=O)C2CCCN(c3cc(N)ncn3)C2)c(C)c1` (stereo not drawn): the “Percent Effect” value is reported as -12.01%.
Regarding `CC(C)N(CCO)C(=O)C1CCC(=O)N(CCc2cccc(F)c2)C1` (stereo not drawn), the “Percent Effect” value is 8.608%.
For `Cc1nn(C)c2nc(O)cc(C(F)(F)C(F)(F)F)c12` the value was 1.264%; for `CS(=O)(=O)NC1CCCN(C(=O)NCc2ccccc2Cl)C1` (stereo not drawn), 118.4%; for `CC(C)Cc1cc(CC2(NCc3ccco3)COC2)no1`, -14.13%.
In the case of `COc1c(F)cccc1C(=O)NC(C)c1cnn(C)c1` (stereo not drawn), the “Percent Effect” value is given as 2.584%.
Turning to `N#Cc1ccnc(NCc2cc3n(n2)CCCN(C(=O)C2CCC2)C3)c1`, the “Percent Effect” value turned out to be 115.4%.
As for `CCCc1nnc(NC(C)c2ccc3c(c2)OCCO3)o1` (stereo not drawn), the “Percent Effect” value is recorded as 16.29%.
For the molecule `COc1nc2c(cc1C(=O)NCc1noc(Cc3cccs3)n1)CCC2`, the “Percent Effect” value came to -29.09%.
For `O=C(C1CC1)N1Cc2[nH]nc(COCc3cccnc3)c2C1.O=C(O)C(F)(F)F.O=C(O)C(F)(F)F`, the “Percent Effect” value was determined as 96.05%.
In the case of `CCCc1cc(C(=O)NCCCn2nnc3ccccc32)no1`, the “Percent Effect” value is listed as 2.161%.
As for `Cc1cnc(N2CCCC3(CCN(Cc4csc(C)n4)C3=O)C2)nc1.O=C(O)C(F)(F)F.O=C(O)C(F)(F)F` (stereo not drawn), the “Percent Effect” value is reported as -16.03%.
For `CC(C)C(=O)N1CCCC2(C1)CN(c1nncs1)CCO2.O=C(O)C(F)(F)F` (stereo not drawn) the value was 94.93%; for `COCc1nc(C(=O)N2CCN(c3nccc(OC)n3)CC2)cs1`, -10.67%.
As to `Cc1cccnc1NC(=O)NCc1ccc(N2CCNC(=O)C2)cc1`, the “Percent Effect” value is on record as -1.064%.
Consider `OC1CCCN(Cc2c(-c3ccco3)[nH]c3ncccc23)C1` (stereo not drawn), for which the “Percent Effect” value worked out at -4.635%.
For `CCCN1CCC(c2nc3ccc(NCc4ccccc4)cn3n2)CC1.O=C(O)C(F)(F)F.O=C(O)C(F)(F)F` the value was -22.92%.
For `Cn1cc(S(=O)(=O)N2CCCC2Cn2ccnc2)cn1` (stereo not drawn), the “Percent Effect” value worked out at -1.128%.
For `CC(C)NC(=O)N1CCc2ncnc(-c3ccncc3)c2CC1.O=C(O)C(F)(F)F` the value was 129.4%; for `Cc1nc(C)n(C2CCCN(C(=O)CCOc3cccc(F)c3)C2)n1` (stereo not drawn), 103.4%; for `Cc1ccc(Cl)cc1S(=O)(=O)NCc1cnc(N(C)C)n1C`, -1.472%.
On to `Cc1cc(CN2C[C@@H]3CN(C(=O)c4cccn4C)CCO[C@@H]3C2)no1.O=C(O)C(F)(F)F`, for which the “Percent Effect” value is listed as 9.61%.
On to `N#Cc1ccc(CNC(=O)NC2CCN(CC(F)F)CC2)cc1`, for which the “Percent Effect” value was 3.671%.
Turning to `CN1CCc2[nH]nc(C(=O)N3CCC4(CN(C)C(=O)O4)C3)c2C1` (stereo not drawn), the “Percent Effect” value was 3.232%.
As to `CC(=O)Nc1ccc(-c2cn(CCn3c(C)cc(C)nc3=O)nn2)cc1`, the “Percent Effect” value worked out at -7%.
To `CC(SCCNS(=O)(=O)c1cnn(C)c1)c1cccs1` (stereo not drawn) belongs 10.16%.
Turning to `CCc1ccc(NC(=O)N2C[C@H]3C[C@H](C(=O)N4CCCC4)[C@@H](C2)O3)cc1`, the “Percent Effect” value came to 103.5%.
Consider `Nc1nc(C2CCN(C(=O)c3cnco3)CC2)cs1`, for which the “Percent Effect” value was found to be 114.6%.
On to `Cc1nsc(N2CCCN(C(=O)c3ccc4[nH]ccc4c3)CC2)n1`, for which the “Percent Effect” value is given as -10.99%.
Consider `CNC(=O)[C@@H]1C[C@@H]2CCN(Cc3ccoc3)C[C@H]2O1`, for which the “Percent Effect” value is listed as 103.1%.
For `CCn1cc(CNc2ccc(F)c(N3CCCS3(=O)=O)c2)cn1` the value was -13%; for `CS(=O)(=O)c1ccc(C(O)CN2CCC(c3ccn[nH]3)CC2)cc1` (stereo not drawn), -3.645%; for `Cc1cc(CNc2ccc(-c3nc(C4CC4)no3)cn2)no1`, -5.978%.
Turning to `Cc1cc(N2CCC(n3cc(CN4CCNCC4)nn3)CC2)ccn1`, the “Percent Effect” value was determined as -4.274%.
Consider `CCN1CC2(CCCCN2C(=O)C2CCCCC2)CC1=O` (stereo not drawn), for which the “Percent Effect” value was -14.04%.
As for `CCCNC(=O)CCC(=O)n1nc(C)c2ccccc21`, the “Percent Effect” value was determined as 168.2%.
With `CCn1nnc2c1C(COC)CN(Cc1ccsc1)C2.O=C(O)C(F)(F)F` (stereo not drawn), the “Percent Effect” value is -6.299%.
With `COCCC1CCCCN1Cc1nc(Cc2cccc(F)c2)no1` (stereo not drawn), the “Percent Effect” value is given as 4.701%.
Regarding `COCC(O)CN1CCC(=O)N(CC(=O)C(C)(C)C)Cc2ccccc21` (stereo not drawn), the “Percent Effect” value stood at 110.3%.
For the molecule `CCS(=O)(=O)N1CCC2(CCN(Cc3cccc(OC)c3)CC2)CC1.O=C(O)C(F)(F)F`, the “Percent Effect” value was determined as -27.27%.
On to `CNC(=O)Cn1cc(C#N)c(=O)c2cc(Br)ccc21`, for which the “Percent Effect” value is -8.636%.
As to `N#Cc1ccc(N2CCCN(CC(N)=O)CC2)cc1`, the “Percent Effect” value is -2.311%.
For `CC(=O)N1CC(C)CN(C(=O)c2cnccn2)c2ccccc21` (stereo not drawn) the value was 97.68%.
To `CC(C)c1cnc(CN2C(=O)CC3(CCSC3)C2=O)o1` (stereo not drawn) belongs 17.31%; to `COc1ccccc1NC(=O)NC(C)c1nc[nH]n1` (stereo not drawn), -1.106%.
Consider `Cc1noc(CCCC(=O)NC(C)c2cn(-c3ccccc3)nn2)n1` (stereo not drawn), for which the “Percent Effect” value amounted to -6.671%.
Regarding `Cc1nsc(NCc2ccc(CS(=O)(=O)NC(C)C)cc2)n1`, the “Percent Effect” value is reported as -12.57%.
As to `O=C(C1COc2ccccc2O1)N1Cc2cnn(CCO)c2C1` (stereo not drawn), the “Percent Effect” value is given as -44.4%.
For `O=C1CCC2(CCCN(C(=O)Cc3ccccc3)C2)N1` (stereo not drawn) the value was -74.63%; for `O=C1C(N2CCOCC2)CCCN1Cc1cccc(C(F)(F)F)c1` (stereo not drawn), 85.07%.
For `COc1cccc(OCC2CCCN(C(=O)c3cnc(C)nc3O)C2)c1` (stereo not drawn) the value was -22.18%.
Turning to `CCN(Cc1cccc2c1OCCO2)C(=O)NC(C)(C)C`, the “Percent Effect” value is -7.864%.
On to `Cc1n[nH]c(C)c1C1CCCN1C(=O)c1coc(Br)c1` (stereo not drawn), for which the “Percent Effect” value was 4.835%.
Take `Cc1ccc2[nH]c(=O)c(CNCCCN3CCOCC3)cc2c1`: the “Percent Effect” value is on record as 96.42%.
With `O=C(O)C(F)(F)F.O=C(c1n[nH]c2c1CCN(Cc1nccs1)C2)N1CCCC1`, the “Percent Effect” value is listed as 1.297%.
For the molecule `O=S(=O)(NCC1CCOC1)N1CCc2ccccc2C1` (stereo not drawn), the “Percent Effect” value is given as 0.4119%.
With `CSc1nccc(NCc2cc3n(n2)CCCN(C(=O)C2CCC2)C3)n1`, the “Percent Effect” value is listed as 104.3%.
`COc1ccc(CNC(=O)N2CCOCC2C2CC2)cc1C` (stereo not drawn): the “Percent Effect” value is listed as 12.32%.
As for `COc1cccc(-c2cccc(N3CCC(N[C@@H]4CCOC4)CC3)c2)c1`, the “Percent Effect” value is 68.86%.
`COc1c(CNCc2ccc(C(=O)NC3CC3)cc2)c(C)nn1C.Cl`: the “Percent Effect” value was -2.896%.
With `O=S1(=O)[C@@H](c2ccccc2)[C@H](CO)CN1C1CC1`, the “Percent Effect” value was 108.4%.
With `CCC(NC(=O)NCc1nncn1CC)c1ccc(OC)cc1` (stereo not drawn), the “Percent Effect” value is recorded as -10.18%.
On to `Cc1ccc(CNCc2cccc3cn[nH]c23)c(OC2CCOC2)c1` (stereo not drawn), for which the “Percent Effect” value is given as 1.328%.
Regarding `Cc1nonc1CN1CC[C@@](O)(C2CCOCC2)[C@H](C)C1`, the “Percent Effect” value was -5.747%.
For the molecule `CCN(CC)CCNC(=O)c1cnc(-c2ccccc2)nc1`, the “Percent Effect” value is 14.16%.
For `CN(Cc1ccc(-n2cccn2)cc1)Cc1cnc(N(C)C)nc1`, the “Percent Effect” value stood at -6.821%.
With `Cc1nc(N2CCCC2C(=O)NC(C)(C)CO)nc2ccccc12` (stereo not drawn), the “Percent Effect” value is on record as -14.27%.
On to `Cc1ncsc1C(=O)NCC1SCCc2ccccc21` (stereo not drawn), for which the “Percent Effect” value amounted to 15.22%.
Turning to `Cc1cnc(C(=O)N2CCOCC2C)cn1` (stereo not drawn), the “Percent Effect” value came to 99.05%.
`Cc1csc2cc(C(=O)NC3CC3)cnc12`: the “Percent Effect” value is 125.4%.
Consider `CN(Cc1ccoc1)C(=O)CN1C(=O)OC(C)(C)C1=O`, for which the “Percent Effect” value is reported as -7.956%.
Turning to `Cc1cnn(CC2CCCN2C(=O)c2ccccc2-n2cccn2)c1` (stereo not drawn), the “Percent Effect” value is listed as 86.06%.
Consider `Cc1nc2n(n1)CC(NCC(=O)NCCCOC(C)C)CC2` (stereo not drawn), for which the “Percent Effect” value is recorded as -9.274%.
As to `CCc1nc(C)c(CN2CCN(c3ncnc4c(C)csc34)CC2)[nH]1`, the “Percent Effect” value worked out at 6.188%.

For the origin of these results see ChEMBL document CHEMBL3988442, “University of Dundee, Small-Polar-MMV Screening Library” (2021).
